From ChEMBL document CHEMBL4513216, “Probing the Open Global Health Chemical Diversity Library for Multistage-Active Starting Points for Next-Generation Antimalarials” (ACS Infect Dis, 2020)
About 8,600 (12%) of roughly 69,000 compounds showed an effect of 50% or more. The sample holds strong results, similar compounds and a random draw of the others, so the mix is not that of the screen.

test system: Plasmodium berghei; experiment: Screen against P. berghei liver stage (PbLuc), transformed with Luciferase, at 10uM; type: functional, HepG2; details: tested at 10 uM

Point of comparison: `O=C(C1CC1)N1CCOC2(CCNCC2)C1`, INHIBITION 36.7%. Against it:
- CCOc1cc2c(cc1CN1CCC3(CC1)CNC(=O)C3)CCC2 — higher, 39.4%
- COc1c(C2CCCN2CC(=O)NCc2ccccn2)c(C)nn1C (stereo not given) — lower, 19.6%
- COC(C(=O)NC1CC1)c1ccccc1 (stereo not given) — lower, -35.9%
- CCOC(=O)C1(O)CCN(C(=O)Nc2cccc(F)c2)CC1 — lower, -16.9%
- CNC(=O)Cc1cc2nccc(-c3c(OC)cccc3OC)n2n1 — higher, 45.6%
- COc1cccc(OC)c1-c1ccnc2cc(CC(=O)NC3CC3)nn12 — higher, 39.7%
- COc1cccc(OC)c1-c1ccnc2cc(CC(=O)NC(C)C)nn12 — higher, 54.5%
- CC(C)c1ccc(O)c(C(=O)NCc2cc[nH]n2)c1 — lower, 12.8%
- CCN(c1ccc(C(=O)NCc2cc[nH]n2)cc1)C(C)C — higher, 82.6%
- CCN(c1ccc(C(=O)NCc2ccnc(C)n2)cc1)C(C)C — lower, 0.433%
- Cc1cc(Cc2ccc(S(=O)(=O)N3CCOCC3)cc2)c(=O)[nH]n1 — lower, 19.8%
- CCN(Cc1nc(C)no1)C(=O)C1CC(=O)N(Cc2ccccn2)C1 (stereo not given) — lower, -14.1%
- CCN(CC1CCOCC1)C(=O)C1CC(=O)N(Cc2cccnc2)C1 (stereo not given) — higher, 53.2%
- CN(Cc1ccon1)C(=O)C1CC(=O)N(Cc2cccnc2)C1 (stereo not given) — lower, -49.3%
- CCc1nnc(CN(CC)C(=O)C2CC(=O)N(Cc3cccnc3)C2)o1 (stereo not given) — lower, 23.5%
- CCN(Cc1nc(C)no1)C(=O)C1CC(=O)N(Cc2cccnc2)C1 (stereo not given) — lower, 15.6%
- CCc1noc(CN(CC)C(=O)C2CC(=O)N(Cc3ccncc3)C2)n1 (stereo not given) — higher, 53.2%
- CNC(=O)Cn1ccc2ccc(NC(=O)C(C)CSC)cc21 (stereo not given) — lower, 29.6%
- O=S(=O)(c1ccc(-c2cnco2)cc1)N1CCCC2(CCNCC2)CC1 — higher, 52.7%
- O=S(=O)(c1ccc(-c2cnco2)cc1)N1CCC2(CCCNC2)C1 (stereo not given) — lower, 35.7%
- O=S(=O)(c1ccc(-c2cnco2)cc1)N1CCCC(O)(CO)CC1 (stereo not given) — lower, -31.4%
- CC(c1cccc(-c2ncccc2C#N)c1)N(C)C (stereo not given) — lower, 19.3%
- CN(Cc1cc(C(C)(C)C)n[nH]1)C(=O)c1c[nH]nc1-c1cccc(F)c1 — lower, 30.4%
- Cc1ccnc(NCc2cn3nc(C)sc3n2)n1 — higher, 65.2%
- CCNc1ccnc(NCc2cn3nc(C)sc3n2)n1 — lower, -49.3%
- Cc1nn2cc(CNc3nccc(CCC(F)(F)F)n3)nc2s1 — lower, -4.91%
- O=C(C1CC=CC1)N1CCC2(CC1)CNCCO2 — lower, 29%
- Cc1ccc(CN2CCOC3(CCN(C(=O)N4CCCC4)CC3)C2)cc1 — lower, 15.7%
- Cc1ccc(CN2CCOC3(CCN(C(=O)C4CCOC4)CC3)C2)cc1 (stereo not given) — higher, 39.3%
- O=C(C1CC1)N1CCC2(CC1)CNCCO2 — higher, 51.2%
- CC(=O)N1CCCC2(C1)CN(C(=O)C1CCCCC1)CCO2 (stereo not given) — lower, 9.97%
- Cc1ccc(CN2CCOC3(CCN(C(=O)C4CC=CC4)CC3)C2)cc1 — higher, 55.6%
- CC(=O)N1CCOC2(CCN(C(=O)C3CC3)CC2)C1 — higher, 85.6%
- O=C(C1CCC1)N1CCC2(CC1)CNCCO2 — lower, -12.4%
- Cc1ccc(CN2CCOC3(CCCN(C(=O)c4ccco4)C3)C2)s1 (stereo not given) — lower, 28.5%
- Cc1ccc(N(CCC#N)C(=O)CN2CCCC2c2ccsc2)cc1C (stereo not given) — lower, -10.75%
- CC1CCC(C(=O)N2CCC(n3cc(C4(O)CCCC4)nn3)CC2)CC1 (stereo not given) — higher, 47.4%
- c1csc(-c2nc(CN3CCCC3Cn3cccn3)co2)c1 (stereo not given) — lower, 17.5%
- CC(C)(N)c1nc(C(F)F)cc(=O)[nH]1 — lower, -4.35%
- CS(=O)(=O)NC(c1ccccc1)c1ccc2c(c1)CCCO2 (stereo not given) — lower, -9.98%
- CC(C)c1nc(CN(C)C(=O)[C@H](N)Cc2ccc(Cl)cc2)cs1 — lower, 17.2%
- COc1ccc(CN(C)C(=O)NC(C)c2nncn2C)cc1F (stereo not given) — lower, -24.7%
- CCOc1ccc(CN(C)C(=O)NC(C)c2nncn2C)cc1 (stereo not given) — lower, -6.75%
- CC(NC(=O)N(C)Cc1cccc(OC(F)F)c1)c1nncn1C (stereo not given) — higher, 68.2%
- Cc1nc(CCN)cc(N2CCOc3ccc(Cl)cc3C2)n1 — lower, -43.5%
- Cc1nc(C2CCNCC2)cc(N2CCOc3ccccc3C2)n1 — lower, -55.1%
- Cc1nc(C2CCN(C)CC2)cc(N2CCOc3ccc(Cl)cc3C2)n1 — higher, 94.3%
- CC(C)Oc1ccc(CN)c(C(F)(F)F)c1 — lower, 10%
- CCOc1ccccc1OC1CCN(C(=O)c2cnns2)CC1 — higher, 44.1%
